# Rows were chosen to be rich in hits. Some 6% of all compounds tested hit in one or more screens of this group.
# PLK1 PBD inh: qHTS for Inhibitors of PLK1-PDB (polo-like kinase 1 - polo-box domain): Primary Screen | Serine/threonine-protein kinase PLK1 (Homo sapiens), P53350 | Plk1 PBD binding of FITC phosphopeptide, fluorescence polarization | Potency, µM, inactives show max response, negative = inhibition, usual class: inhibitors | 2.8% of 360,000 active; note: series mostly up to about 57 µM; nearly all actives have a fitted effect of over 65% in size
# Tau fluor cs: Counterscreen qHTS for Inhibitors of Tau Fibril Formation, Fluorescence Polarization; Potency, µM (highest dose often 57.7 µM), without a hit: at the top dose activity change, negative = decrease; 0.93% of 280,000 active; AID 1463, 2008; tau K18 P301L Alexa594 fluorescence, heparin fibrillization; note: nearly all actives have a fitted effect of over 55% in size
#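 Human tau K18 P301L (15 uM unlabeled, 0.24 uM Alexa 594-labeled) in 100 mM sodium acetate pH 7 with 20 uM heparin, 6 hr at 37 C. ThT 30 uM added, 1 hr ambient; Alexa 594 FP and total fluorescence read at 555/632 nm.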
# VDR inh: Inhibitors of the vitamin D receptor (VDR): qHTS; Vitamin D3 receptor (Homo sapiens), P11473; VDR-SRC2-3 peptide fluorescence polarization, 2 h; Potency, µM, for inactives: max response, negative = inhibition, most hits filed as inhibitors; 0.93% of 400,000 active
# Target sequence (P11473 whole entry, looked up): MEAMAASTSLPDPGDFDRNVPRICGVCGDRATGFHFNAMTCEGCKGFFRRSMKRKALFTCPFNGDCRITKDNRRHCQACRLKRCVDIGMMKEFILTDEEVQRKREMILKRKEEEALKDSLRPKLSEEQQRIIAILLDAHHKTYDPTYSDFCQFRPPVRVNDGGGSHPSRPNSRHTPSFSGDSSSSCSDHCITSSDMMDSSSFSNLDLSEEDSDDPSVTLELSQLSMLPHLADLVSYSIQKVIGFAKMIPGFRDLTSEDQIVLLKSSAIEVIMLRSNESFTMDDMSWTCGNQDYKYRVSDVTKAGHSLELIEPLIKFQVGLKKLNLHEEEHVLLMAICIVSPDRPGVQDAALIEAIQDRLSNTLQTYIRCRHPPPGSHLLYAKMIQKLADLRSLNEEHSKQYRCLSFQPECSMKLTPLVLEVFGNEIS
#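 Fluorescence polarization assay measuring small-molecule disruption of VDR binding to the coregulator peptide SRC2-3. Compounds were pin-transferred (23 nl) into the reagent mix and incubated 2 h at room temperature before reading.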
# Tau fibril FP: qHTS for Inhibitors of Tau Fibril Formation, Fluorescence Polarization; K18 P301L tau heparin fibrillization, Alexa594 FP, 6 h; Microtubule-associated protein tau (Homo sapiens), P10636; 0.39% of 280,000 active; Potency, µM (top dose mostly 57.7 µM), inactives show top-dose activity, negative = inhibition, most hits filed as inhibitors; note: nearly all actives have a fitted effect of over 55% in size
# Target sequence (P10636 561-689 P618L limits assumed): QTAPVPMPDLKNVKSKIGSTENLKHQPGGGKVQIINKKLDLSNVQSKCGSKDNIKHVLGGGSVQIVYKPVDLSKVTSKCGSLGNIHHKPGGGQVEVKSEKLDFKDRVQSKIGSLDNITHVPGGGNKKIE
#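 Compound effects on tau fibrillization are measured by Alexa 594 fluorescence polarization (ex 555, em 632 nm). K18 P301L tau is used at 15 uM with 0.24 uM labeled tracer, and 20 uM heparin induces aggregation over 6 hr at 37 C.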
# Sfp inh: qHTS Assay for Inhibitors of Bacillus subtilis Sfp phosphopantetheinyl transferase (PPTase); 3.5% of 310,000 active; Biochemical Sfp PPTase activity, qHTS; 4'-phosphopantetheinyl transferase ffp (Bacillus subtilis), Q9F4F7; Potency, µM, for inactives: largest response in the series, negative = inhibition, usual class: inhibitors;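 note: the enzyme is Sfp with the accession as filed and its product quenches rhodamine fluorescence; 0% = enzyme reaction without inhibitor and -100% = no enzyme wells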
#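 With Hepes-Na pH 7.6 buffer containing 10 mM MgCl2, Sfp (15 nM) modified BHQ-2-YbbR (12.5 uM) using rhodamine-CoA (5 uM). Two reads 30 minutes apart at 525/598 nm yielded each well's rate.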
# Tau fibril ThT: qHTS for Inhibitors of Tau Fibril Formation, Thioflavin T Binding. Microtubule-associated protein tau (Homo sapiens), P10636. recombinant tau K18 P301L (four-repeat tau fragment), heparin-induced fibrillization, ThT fluorescence. Potency, µM (titrated, usually from 57.4 µM), without a hit: at the top dose activity, negative = inhibition, usual class: inhibitors. 2.1% of 270,000 active; note: nearly all actives have a fitted effect of over 55% in size
#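 Aggregation was driven by heparin (20 uM final) acting on recombinant tau […] bearing P301L in 100 mM sodium acetate pH 7; fibrils were detected with Thioflavin T.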
# Starred values were filed as active, the others as inactive; ? = inconclusive; · = no result given; [ ] = dose if it differs, or a comment. Calls come from the whole dose curve; as a rule, active = well fitted curve in the direction sought with a large enough effect; inconclusive = small, poorly fitted or top-dose-only effect, or another doubt; inactive = no such curve, though single readings can be large; an effect the other way counts as inactive or inconclusive. Unless noted, % is set by controls: 0 for no effect and ±100 for the full control effect; potency is the fitted concentration of half-maximal effect.
SMILES,PLK1 PBD inh,Tau fluor cs,VDR inh,Tau fibril FP,Sfp inh,Tau fibril ThT
COc1cc2c(=O)c(C(=O)c3ccc(F)cc3)cn(Cc3cccc(F)c3)c2cc1OC,·,-20.3%,-7.7%,-7.5%,·,-7.6%
Cc1ccc(C)c(C(O)c2ncc(-c3ccc(F)cc3)[nH]2)c1 (centres undefined),-9.4%,·,·,·,·,·
COc1ccc(C(=O)N2CCCC(N3CCN(c4ccccc4OC)CC3)C2)c(OC)n1 (centres undefined),5.3%,·,0.5%,·,10.9%,·
Oc1ccc2ccccc2c1C=Nc1ccccc1-c1nc2ccccc2[nH]1,?,?,-10.0%,-4.4%,4.4%,28.2µM*
CC1CCc2c(sc(NC(=O)C3c4ccccc4Oc4ccccc43)c2C(=O)OC(C)C)C1 (centres undefined),·,-3.9%,-10.7%,3.3%,·,-0.7%
CC(C)OC(=O)CC1C(=O)NCCN1C(=S)NC(=O)c1cccs1 (centres undefined),-9.2%,-20.6%,13.0%,-9.7%,56.2µM*,-23.4%
Cc1noc(C)c1-c1nc(NCc2cccnc2)c2ccccc2n1,·,?,?,0.1%,-21.9%,?
COc1ccc(NC(=O)C2=C(C)Nc3nc(SCc4ccc(C)cc4C)nn3C2c2cccc(OC)c2OC)cc1 (centres undefined),·,-6.9%,4.7%,-13.8%,·,6.2%
C/C(=N\Nc1ccc([N+](=O)[O-])cc1)c1ccco1,-5.8%,?,-13.1%,9.0%,12.9%,5.01µM*
COc1ccccc1NC(=O)C1=C(C)Nc2nc(-c3ccco3)nn2C1c1cccc(C)c1 (centres undefined),·,?,-12.9%,-2.6%,·,-12.0%
N#CC(=C1Nc2ccccc2N1)S(=O)(=O)c1ccccc1,3.36µM*,-12.5%,50.1µM*,10.0%,-0.3%,-11.3%
CN1CC(=O)N(CC(=O)N2N=C(c3ccc(Cl)cc3)CC2c2ccco2)C1=O (centres undefined),-15.5%,-5.1%,-18.0%,-3.8%,20µM*,-4.3%
CCOc1ccc(/C=C/C(=O)Nc2ccc(N3CCOCC3)cc2)cc1,3.36µM*,-20.6%,?,-2.4%,-8.3%,?
C=CCOc1c(CNc2ccc3[nH]c(=O)[nH]c3c2)cccc1OC,26.7µM*,5.6%,-0.6%,-5.2%[2.34 µM],4.4%,-2.3%
CC1(c2nnnn2Cc2ccccc2)CCC(=O)N1CC1CCCCC1 (centres undefined),-8.4%,·,·,·,·,·
N#Cc1cc([N+](=O)[O-])c(-n2nnc3ccccc32)c([N+](=O)[O-])c1,10.6µM*,-4.0%,?,4.7%,8.8%,?
Cc1[nH]c2ccccc2c1C(c1ccccn1)c1c(C)[nH]c2ccccc12,?,?,14.2%,16.6%,39.8µM*,?
CCOC(=O)c1c(-c2ccccc2)oc2ccc(N(C(C)=O)S(=O)(=O)c3ccc(C)cc3)cc12,·,-25.1%,8.3%,-12.6%,·,-18.6%
COC(=O)c1c(NC(=O)C2CC2)sc(C(=O)Nc2ccccc2)c1C,26.7µM*,-16.9%,-10.7%,1.0%,2.6%,-0.5%
Fc1ccc(-n2ncc3c(NC4CCCCCC4)ncnc32)cc1,·,-21.6%,10.5%,-7.5%,·,10.9%
Fc1cc(NC(=S)NCc2ccc(CNC(=S)Nc3ccc(Cl)c(F)c3)cc2)ccc1Cl,-12.7%,-23.7%,-1.9%,3.98µM*,18.4%,17.0%
COc1ccc(-n2c(=O)c3ccccc3n(CC(=O)Nc3cc(C)on3)c2=O)cc1OC,-5.3%,-2.5%,-21.2%,1.8%,44.7µM*,20.4%
COc1ccccc1NS(=O)(=O)c1ccc(O)c(C(=O)OCc2cccc([N+](=O)[O-])c2)c1,-6.1%,?,17.5%,-7.9%,-5.1%,-1.9%
Cc1ccc2[nH]cc(C(c3ccccc3)c3ccc(Cl)s3)c2c1 (centres undefined),·,7.94µM*[quencher],-24.7%,?,·,?
Cc1cc(N=Nc2ccc(C)c(N=Nc3cc(C)c(N)cc3N)c2)c(N)cc1N,0.3%,15.8µM*[quencher],5.5%,-4.3%,?,3.98µM*
SMILES,PLK1 PBD inh,Tau fluor cs,VDR inh,Tau fibril FP,Sfp inh,Tau fibril ThT
Cc1cc(C)cc(OCc2cc(=O)n3c4c(sc3n2)CCCC4)c1,·,-3.9%,-3.0%,-3.7%,·,-4.0%
Cc1ccccc1-c1cncnc1Nc1ccccc1,·,·,44.7µM*,·,-8.8%,·
CCOCCc1nn2c(=O)cc(COC(=O)c3ccccc3Br)nc2s1,·,2.2%,4.3%,5.3%,·,?
Cc1ccc(-c2ccc([C@H]3[C@@H]4C=CCC[C@@]4(C)C(=O)N3Cc3ccccc3)c(F)c2)cc1,-2.3%,-4.6%,5.3%,16.2%,?,?
COc1ccc(NC(=O)c2ccc(COCC(F)(F)C(F)F)cc2)cc1OC,-2.9%,0.9%,-2.0%,-11.0%,-1.0%,9.0%
CCOC(=O)c1sc(=S)n(-c2ccc3c(c2)OCO3)c1N,13.4µM*,-15.1%,?,9.9%,28.2µM*,-15.0%
CC(=O)c1ccc(NS(=O)(=O)c2ccccc2)cc1,-9.0%,-5.1%,-4.9%,4.8%,8.2%,-5.8%
NC(=S)N/N=C/c1ccc(C(F)(F)F)cc1,1.3%,-0.2%,-15.1%,2.9%,-16.3%,-0.6%
Cc1cc(C)c(Cn2c3ccccc3c3cnn(CC(=O)NC4CCC(C)CC4)c(=O)c32)c(C)c1 (centres undefined),·,4.8%,-0.5%,-0.6%,·,3.1%
c1ccc(Sc2ncccn2)nc1,26.7µM*,-5.7%,-9.9%,-0.1%,-28.3%,6.6%
COC(=O)[C@@]12C[C@@H](CC(=O)NCCc3ccccc3OC)C(=O)N(Cc3cccc4ccccc34)C1=CCC(C)(C)C2,1.7%,·,·,·,·,·
COc1ccc(CC(=O)NNC(=O)c2cnccn2)cc1,-5.1%,-7.4%,1.2%,-9.2%,56.2µM*,-10.7%
COc1cc(/C=C/C(=O)c2ccc(C)c([N+](=O)[O-])c2)cc(OC)c1O,-17.2%,?,?,7.2%,-0.9%,6.31µM*
Nc1cc2nc[nH]c2cc1N,1.1%,?,8.2%,?,6.4%,22.4µM*
Cc1nn(C(=O)c2ccc(Cl)cc2)c(C)c1S(=O)(=O)N1CCOCC1,·,7.6%,-6.0%,8.3%,·,2.8%
CCCOc1ccc(CNC(=O)c2oc3ccc4c(c3c2C)C(=O)CC(C)(CC)O4)cc1 (centres undefined),·,-21.9%,4.5%,-4.3%,·,-12.3%
Cc1ccc(C)c(OCCn2cc(C(=O)c3cccs3)c3ccccc32)c1,·,?,-11.7%,?,·,-1.8%
COc1cccc(Nc2cc(-c3ccccc3)nc(C)n2)c1,·,28.2µM*[quencher],9.7%,-9.1%,·,?
CCn1cc(C(=O)NCCc2ccc(Cl)cc2)c(=O)c2cc(S(=O)(=O)N3CCOCC3)ccc21,·,?,7.5%,-14.6%,·,-9.1%
N#CC(c1ccc(Cl)cc1)c1ncc(C(F)(F)F)cc1Cl (centres undefined),-8.6%,-9.9%,-19.2%,-9.7%,0.1%,-7.3%

# Screening results from PubChem BioAssay.
